Source: PubChem (National Center for Advancing Translational Sciences (NCATS))
HP1b binding inh = HP1-beta chromodomain-methylated histone interaction inhibition. P83916. AlphaScreen HP1-beta / biotin-H3K9me3 peptide binding. Potency, µM (doses to about 114 µM), inactives show at the highest dose activity change, negative = inhibition, actives largely listed as inhibitors. hit rate 0.56% among 390,000; also: nearly all actives have a fitted effect of over 70% in size
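Compound inhibition of the preformed complex between 50 nM HP1-beta and 50 nM biotinylated H3K9me3 peptide was read by AlphaScreen. Buffer was PBS pH 7.4 with 0.01% Tween-20. Incubations ran 30 min at room temperature, with 10 ug/mL donor/acceptor beads.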
L3MBTL1 block = L3MBTL1 (human) inhibition | Q9Y468 | AlphaScreen L3MBTL1–H3K9me1 peptide binding | Potency, µM (highest dose often 57.1 µM), inactives show at the top dose activity, negative = inhibition, usual class: inhibitors | hit rate 0.66% among 230,000; also: % is scaled to controls: 0 for no effect and ±100 for the full control effect; nearly all actives have a fitted effect of over 60% in size
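AlphaScreen proximity signal between nickel-chelate acceptor and streptavidin donor beads (final 10 ug/mL) reports binding of 50 nM L3MBTL1 to 75 nM biotin-H3 K9me1 peptide; complex incubated with compounds 30 min at room temperature; cefsulodin titration as control.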
JMJD2A Tudor = JMJD2A Tudor domain (human) inhibition; O75164; AlphaScreen JMJD2A-Tudor / H3K4me3 peptide binding; Potency, µM (titrated, usually from 114 µM), for inactives: at the top dose activity change, negative = inhibition, usual class: inhibitors; hit rate 4.4% among 390,000; also: % is scaled to controls: 0 for no effect and ±100 for the full control effect; nearly all actives have a fitted effect of over 50% in size
G9a block = inhibitors of human histone lysine methyltransferase G9a; Q96KQ7; hit rate 8.8% among 350,000; G9a H3K9 monomethylation, AlphaScreen, 2 h; Potency, µM (highest dose often 102 µM), for the others: at the highest dose activity, negative = inhibition, hits mostly inhibitors; also: % is scaled to controls: 0 for no effect and ±100 for the full control effect; nearly all actives have a fitted effect of over 75% in size
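G9a (20 nM) preincubated 15 min RT with compounds, then 500 nM biotinylated H3K9 peptide and 20 uM SAM added; 2 h RT reaction. Monomethyl-H3K9 product detected by AlphaScreen with anti-H3K9me1 antibody, streptavidin donor and anti-rabbit IgG acceptor beads.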
BAZ2B block = inhibitors of human BAZ2B bromodomain | Potency, µM (titrated, usually from 114 µM), inactives show top-dose activity change, negative = inhibition, most hits filed as inhibitors | hit rate 4.4% among 360,000 | AlphaScreen BAZ2B-H3K14Ac peptide displacement | AID 504333; also: % is scaled to controls: 0 for no effect and ±100 for the full control effect; nearly all actives have a fitted effect of over 60% in size
Target sequence (Q9UIF8 whole entry, looked up): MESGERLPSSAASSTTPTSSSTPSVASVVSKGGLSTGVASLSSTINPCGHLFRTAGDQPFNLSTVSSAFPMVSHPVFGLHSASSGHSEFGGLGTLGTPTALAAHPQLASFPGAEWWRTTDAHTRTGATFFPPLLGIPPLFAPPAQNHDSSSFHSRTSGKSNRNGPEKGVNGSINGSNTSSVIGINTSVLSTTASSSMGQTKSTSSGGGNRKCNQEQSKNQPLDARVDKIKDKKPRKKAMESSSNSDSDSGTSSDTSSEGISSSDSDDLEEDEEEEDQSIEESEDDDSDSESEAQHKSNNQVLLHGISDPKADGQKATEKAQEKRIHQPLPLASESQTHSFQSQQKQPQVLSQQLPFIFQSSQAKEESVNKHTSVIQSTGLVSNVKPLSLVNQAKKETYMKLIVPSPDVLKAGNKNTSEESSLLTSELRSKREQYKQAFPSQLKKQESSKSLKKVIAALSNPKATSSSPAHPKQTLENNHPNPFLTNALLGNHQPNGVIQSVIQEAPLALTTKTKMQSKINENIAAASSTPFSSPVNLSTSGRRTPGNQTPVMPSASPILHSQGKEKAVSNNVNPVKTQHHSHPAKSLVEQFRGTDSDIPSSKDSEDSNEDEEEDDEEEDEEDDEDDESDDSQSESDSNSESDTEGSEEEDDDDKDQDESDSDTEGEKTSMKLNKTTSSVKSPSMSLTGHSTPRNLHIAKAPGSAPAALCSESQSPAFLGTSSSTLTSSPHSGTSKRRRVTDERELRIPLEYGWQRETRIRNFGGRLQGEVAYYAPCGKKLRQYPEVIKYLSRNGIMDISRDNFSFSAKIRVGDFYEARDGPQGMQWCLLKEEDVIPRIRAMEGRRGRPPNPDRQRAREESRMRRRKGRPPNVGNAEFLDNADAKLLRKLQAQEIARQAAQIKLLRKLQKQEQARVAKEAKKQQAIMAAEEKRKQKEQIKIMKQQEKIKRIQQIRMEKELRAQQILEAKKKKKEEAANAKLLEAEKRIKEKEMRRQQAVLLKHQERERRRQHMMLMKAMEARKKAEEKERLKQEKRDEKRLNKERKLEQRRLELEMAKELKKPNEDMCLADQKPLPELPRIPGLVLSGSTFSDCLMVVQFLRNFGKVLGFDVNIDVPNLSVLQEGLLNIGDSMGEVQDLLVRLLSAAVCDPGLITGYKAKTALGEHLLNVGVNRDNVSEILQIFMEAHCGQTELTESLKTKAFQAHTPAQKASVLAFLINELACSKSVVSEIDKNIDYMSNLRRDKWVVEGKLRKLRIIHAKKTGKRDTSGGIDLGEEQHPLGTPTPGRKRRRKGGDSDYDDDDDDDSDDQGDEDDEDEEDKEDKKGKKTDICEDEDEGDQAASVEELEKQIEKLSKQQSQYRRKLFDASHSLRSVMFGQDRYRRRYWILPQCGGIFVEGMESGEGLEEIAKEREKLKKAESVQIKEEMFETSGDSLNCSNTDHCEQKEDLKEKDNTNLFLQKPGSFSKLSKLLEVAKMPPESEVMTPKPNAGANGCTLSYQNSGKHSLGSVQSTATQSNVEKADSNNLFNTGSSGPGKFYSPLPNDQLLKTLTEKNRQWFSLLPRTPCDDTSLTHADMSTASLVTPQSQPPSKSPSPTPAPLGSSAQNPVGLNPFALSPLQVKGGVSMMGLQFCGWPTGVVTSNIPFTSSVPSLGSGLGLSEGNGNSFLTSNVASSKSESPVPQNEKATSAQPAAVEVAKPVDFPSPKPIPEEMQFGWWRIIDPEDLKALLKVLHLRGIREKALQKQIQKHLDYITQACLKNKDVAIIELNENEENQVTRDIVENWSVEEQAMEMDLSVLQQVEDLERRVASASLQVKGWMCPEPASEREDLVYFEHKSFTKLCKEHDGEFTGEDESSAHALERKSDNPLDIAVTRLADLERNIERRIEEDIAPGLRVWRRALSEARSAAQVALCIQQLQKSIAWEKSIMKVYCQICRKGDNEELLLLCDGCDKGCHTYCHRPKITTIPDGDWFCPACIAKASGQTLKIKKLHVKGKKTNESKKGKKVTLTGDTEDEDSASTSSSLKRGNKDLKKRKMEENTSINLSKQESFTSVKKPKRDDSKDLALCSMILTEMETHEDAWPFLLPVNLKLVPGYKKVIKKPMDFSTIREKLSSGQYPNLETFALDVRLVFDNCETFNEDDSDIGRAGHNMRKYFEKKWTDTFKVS
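Protein-peptide AlphaScreen: BAZ2B 50 nM, b-H3K14Ac 50 nM, 1x PBS pH 7.4 + 0.01% Tween-20. Preincubation 30 min RT; cpd 30 min RT (top 110 uM); beads 20 min RT, light-protected.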
Sfp PPTase inh = blocks B. subtilis Sfp PPTase activity | Potency, µM, inactives show largest response in the series, negative = inhibition, actives largely listed as inhibitors | Q9F4F7 | AID 1490 | Biochemical Sfp PPTase activity, qHTS | hit rate 3.5% among 310,000;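 also: the enzyme is Sfp with the accession as filed and its product quenches rhodamine fluorescence; 0% = enzyme reaction without inhibitor and -100% = no enzyme wells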
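Buffer: 50 mM Hepes-Na pH 7.6, 10 mM MgCl2, 0.01% Nonidet P-40, 0.01% BSA. Enzyme 15 nM, pre-exposed to compound 15 min; substrates then added and fluorescence change tracked over 30 min.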
* marks the source's active call; other numbers are inactive results; [ ] = another dose, or the depositor's remark. This is a sample that favours compounds with a hit; in the whole collection about 12% have one here. Calls follow the shape of the dose curve; as a rule, active = well fitted curve in the direction sought with a large enough effect; inconclusive = small, poorly fitted or top-dose-only effect, or another doubt; inactive = no such curve, though single readings can be large; an effect the other way counts as inactive or inconclusive. Potency is read from the fitted curve at half-maximal effect.

CCOC(=O)c1c(C)[nH]c(C(=O)N/N=C/c2cc([N+](=O)[O-])ccc2O)c1C was read as HP1b binding inh -4%, JMJD2A Tudor 79µM*, G9a block inconclusive, BAZ2B block 45µM* and Sfp PPTase inh -3%.
CC1CN(C2CCN(S(=O)(=O)c3ccc4ccccc4c3)CC2)CC(C)O1 (stereo not given) was read as HP1b binding inh inconclusive, L3MBTL1 block -6%, JMJD2A Tudor inconclusive, G9a block 6.3µM*, BAZ2B block 45µM* and Sfp PPTase inh 32µM*.
For CC(=O)N1CC[n+]2c(-c3ccc(Cl)cc3Cl)csc21 the results were HP1b binding inh 28%, L3MBTL1 block -3%, JMJD2A Tudor -32%, G9a block 13µM*, BAZ2B block inconclusive and Sfp PPTase inh 32µM*.
Oc1ccc(Cl)cc1/C=N/c1nccs1 was read as HP1b binding inh 23%, L3MBTL1 block 0%, JMJD2A Tudor -18%, G9a block inconclusive, BAZ2B block inconclusive and Sfp PPTase inh inconclusive.
`CCn1cc(/C=C(\NC(=O)c2cc(OC)c(OC)c(OC)c2)C(=O)NCCCn2ccnc2)c2ccccc21` gave HP1b binding inh 21%, JMJD2A Tudor -35%, G9a block 11%[59 µM] and BAZ2B block -38%.
Screening C[C@H]([C@@H](N)C(=O)N[C@@H](C(=O)O)[C@@H]1O[C@H](n2ccc(=O)[nH]c2=O)[C@@H](O)[C@H]1O)[C@@H](O)c1ccc(O)cn1 returned HP1b binding inh 26%, L3MBTL1 block 0%, JMJD2A Tudor -27%, G9a block 3.2µM*, BAZ2B block inconclusive and Sfp PPTase inh 56µM*.
Screening COCCNC(=O)/C(C#N)=C/C(C)=C/c1ccccc1 returned HP1b binding inh 45%, L3MBTL1 block 5%, JMJD2A Tudor 4%[57.1 µM], G9a block 5%[59 µM], BAZ2B block 5% and Sfp PPTase inh 9%.
`O=C1/C(=C/c2ccccc2F)SC(=S)N1CCC(=O)N1CCCCC1CCO` (stereo not given) gave HP1b binding inh -17%, JMJD2A Tudor inconclusive, BAZ2B block inconclusive and Sfp PPTase inh -7%.
Screening Nc1cccc(C#Cc2ccc3c(c2)C(=O)/C(=C/c2ccsc2)O3)c1 returned HP1b binding inh 5%, L3MBTL1 block -22% and JMJD2A Tudor -35%.
`CCOC(=O)N1CCC(=NNc2ccc(S(N)(=O)=O)cc2[N+](=O)[O-])CC1` gave HP1b binding inh 29%, L3MBTL1 block -15%, JMJD2A Tudor -9%, G9a block inconclusive, BAZ2B block -28% and Sfp PPTase inh -1%.
`CCOC(=O)C1CCCN(C(=O)c2ccccc2Oc2ccccc2)C1` (stereo not given) gave HP1b binding inh 20%, L3MBTL1 block 1%, JMJD2A Tudor -3%, G9a block 11%, BAZ2B block 17% and Sfp PPTase inh 16%.
For CCCN1CCc2[nH]c(=S)[nH]c(=O)c2C1 the results were HP1b binding inh 21%, L3MBTL1 block 36%, JMJD2A Tudor inconclusive, G9a block 32µM*, BAZ2B block 14% and Sfp PPTase inh 50µM*.
O=C(CNCC1CCCO1)Nc1ccc(N2CCCCCC2)cc1 (stereo not given) was read as HP1b binding inh 14µM*, JMJD2A Tudor 3.2µM*, G9a block inconclusive, BAZ2B block 35µM* and Sfp PPTase inh 56µM*.
`CS(=O)(=O)Nc1cccc(-c2cc(NCc3ccccc3)ncn2)c1` gave G9a block 3%[0.501 µM] and Sfp PPTase inh 2%.
Screening CC(C)Cn1c(-c2ccc(Br)cc2)c[nH]c1=S returned HP1b binding inh inconclusive, JMJD2A Tudor 50µM*, G9a block 0.89µM*, BAZ2B block inconclusive and Sfp PPTase inh 8%.
`FC(F)(F)c1cccc(NC(=S)NNC(=S)Nc2cccc(C(F)(F)F)c2)c1` gave L3MBTL1 block -12%, G9a block 35µM*, BAZ2B block inconclusive and Sfp PPTase inh 25µM*.
Fc1ccc(N=c2ssnc2Cl)c(F)c1 was read as HP1b binding inh 5.6µM*, L3MBTL1 block -4%, JMJD2A Tudor 22µM*, G9a block 1.6µM*, BAZ2B block 50µM* and Sfp PPTase inh 14µM*.
`O=[N+]([O-])c1cc2no[n+]([O-])c2cc1N1CCCCC1` gave HP1b binding inh 14µM* and JMJD2A Tudor 45µM*.
COc1ccc(NC(=O)c2c(N)no[n+]2[O-])cc1 was read as HP1b binding inh 28%, L3MBTL1 block 6%, JMJD2A Tudor -17%, G9a block 7%, BAZ2B block -3% and Sfp PPTase inh 7%.
`Cc1nn(Cc2ccc(Cl)c(Cl)c2)c(C)c1NC(=O)c1cc(-c2ccc3c(c2)OCO3)on1` gave HP1b binding inh 4%, L3MBTL1 block 2%, JMJD2A Tudor -18%, G9a block 56µM*, BAZ2B block 50µM* and Sfp PPTase inh 2%.
`CCOC(=O)C1(Cc2ccc(Cl)cc2)CCN(C(=O)c2sc(C)nc2C)CC1` gave HP1b binding inh 33%, L3MBTL1 block 2%, JMJD2A Tudor -5%, G9a block -7%, BAZ2B block -14% and Sfp PPTase inh 14%.
COc1ccc2c(CCNC(=O)Nc3ccccc3)c[nH]c2c1 was read as HP1b binding inh -4%, L3MBTL1 block -13%, JMJD2A Tudor -31%, G9a block inconclusive, BAZ2B block -35% and Sfp PPTase inh 11%.
Cc1c[n+]([O-])n(-c2ccc(C(=O)O)cc2)n1 was read as HP1b binding inh 6%, JMJD2A Tudor inconclusive, G9a block inconclusive, BAZ2B block 56µM* and Sfp PPTase inh 4%.
For Cc1noc(C)c1-c1ccc2ncnc(NCc3ccco3)c2c1 the results were JMJD2A Tudor -27% and Sfp PPTase inh 11%.
`Cc1cc(OCC(=O)N2CCOCC2)ccc1NC(=O)c1ccccc1C` gave HP1b binding inh 24%, JMJD2A Tudor 1%, G9a block 38%, BAZ2B block 6% and Sfp PPTase inh 16%.
For CC1=CC(c2ccc(Cl)cc2)n2nc(NC(=O)CCC(=O)O)nc2N1 (stereo not given) the results were HP1b binding inh 9%, JMJD2A Tudor inconclusive, G9a block 20µM*, BAZ2B block 50µM* and Sfp PPTase inh -22%.
Screening C[C@H]1Cc2c(COc3ccccc3)nc3c(c2CO1)CN(C(=O)c1cccnc1)CC3 returned Sfp PPTase inh 10%.
C#CCOCCOCCOCCNc1nc(N2CCN(C(=O)Cn3cc(CCCCN)nn3)CC2)nc(N2CCN(C(=O)[C@H](C)n3cc(CCCN=C(N)N)nn3)CC2)n1 was read as L3MBTL1 block -12%, G9a block 28µM*, BAZ2B block inconclusive and Sfp PPTase inh 4%.
`Cc1ccc(N=C2c3ccccc3C(=O)C2[N+](=O)[O-])cc1C` (stereo not given) gave HP1b binding inh 17%, JMJD2A Tudor -27%, G9a block 40µM*, BAZ2B block -27% and Sfp PPTase inh 5%.
